Experimental data reported in PubChem BioAssay (NCI).
Several values for one entry are separate records, joined by “and”; a condition that tells them apart may be missing. Equal values may be shown once. About 83,000 compounds went through this panel and 20% of them were active in at least one assay; those are over-represented in the sample as a whole.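 How to read the values: 0–100, growth inhibition (40 = 60% inhibited); 0, no net growth; -100 to 0, cell death (-40 = 40% of starting cells died; -100 = all dead).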 Activity calls are given as the source filed them. The calls were made as follows: active = growth percent below 10; inactive = the rest.

What follows are compounds tested on MDA-MB-468 breast (assay: NCI-60 one-dose screen, 48 h (100 = growth as untreated, 0 = no growth, -100 = all killed)). Conditions: 10 µM unless noted.
With `CN1CCCN(C(c2ccccc2)c2ccc(Cl)cc2)CC1` (stereo unspecified) the growth was 83.1% (inactive). In the case of `C/C(=C\CCc1ccsc1)CC/C=C(\C)CCCN1CCN(CCO)CC1`, the growth was 7.83% (active). With `Cc1ccc2cnc(N)c(C#Cc3cncc(C(=O)Nc4ccc(CN5CCN(C)CC5)c(C(F)(F)F)c4)c3)c2c1` the growth was -87.1% (active). In the case of `Cc1nc2ccccc2c(/C=C/c2ccc(Br)cc2)c1C(=O)/C=C/c1ccccc1`, the growth was -15.5% (active). With `COc1ccc2c(c1)nnc1c3cccnc3[nH]c21` the growth was -92.6% (active). For `O=c1oc2ccc([N+](=O)[O-])cc2cc1Br`, the growth was 101% (inactive). In the case of `CCNC(=O)Nc1nc2ccc(Oc3ccnc(C(=O)NC)c3)cc2s1`, the growth was 50.8% (inactive). `COc1ccc(C(=O)c2cc(OC)c(OC)c(OC)c2)cc1/C=C/C(=O)c1cc(OC)c(OC)c(OC)c1` was tested, and the growth was 73% (inactive). For `C#C[C@@]1(O)[C@@H](CO)O[C@@H](n2cc(I)c3c(N)ncnc32)[C@@H]1O`, the growth was -37.7% (active). With `OCC1OC(n2cnc3c(Cl)ncnc32)CC1O` (stereo unspecified) the growth was 91.9% (inactive). In the case of `COc1cccc(NC(=O)Cn2cc3c(=O)oc4ccccc4c3n2)c1`, the growth was 101% (inactive). `C#CCC(C(=O)OCC)C(=O)OCC` was tested, and the growth was 108% (inactive). `Cc1nn(-c2ccc(Br)cc2)c2nc3c(nc12)C(=O)C(=O)c1ccccc1-3` was tested, and the growth was 95.1% (inactive). For `COc1ccc(-n2c(=O)n(-c3ccc(-c4nc5ccc(F)cc5s4)cc3)c(=O)c3cccnc32)cc1`, the growth was 121% (inactive). In the case of `Cc1onc(-c2c(F)cccc2Cl)c1-c1ncc(-c2ccc(Cl)cc2)o1`, the growth was 66.2% (inactive) and 23.7% (inactive). With `Clc1ccc2c(c1)N(c1ncnc3ccc(-c4cnc5[nH]ncc5c4)cc13)CC2` the growth was 3.65% (active). In the case of `CNC1=C([N+](=O)[O-])C(c2ccc(OC)cc2)C(C#N)=C(c2ccc[nH]2)O1` (stereo unspecified), the growth was 96.1% (inactive). `O=S(=O)(NCCCNc1nccc(-c2c(-c3ccc(F)c(O)c3)nc3occn23)n1)c1ccccc1` was tested, and the growth was 94.8% (inactive). With `Clc1ccc(CSc2nnc(-c3ccc(Cl)cc3)n2-c2ccccc2)cc1` the growth was 64.8% (inactive). In the case of `O=S1(=O)CCC(N(/N=C/c2ccco2)c2ccccc2)C1` (stereo unspecified), the growth was 108% (inactive). `Cn1nc(Nc2ccccc2)c(C(=O)NN)c1N` was tested, and the growth was 100% (inactive). `O=C(NNC(=O)c1nc2cc(F)ccc2n2cccc12)c1cnccn1` was tested, and the growth was 22.2% (inactive). For `COc1cc2c(cc1-c1c(C)noc1C)ncc1nc(C3CCCCC3)n([C@@H](C)COC(F)F)c12`, the growth was 32.6% (inactive). With `O=C(c1nc2ccccc2[nH]1)C1C(c2ccc(Cl)cc2)C2CC3CCCC[C@H]3N2[C@@]12C(=O)Nc1cc(Cl)ccc12` (stereo partly specified) the growth was 12.1% (inactive). For `O=Nc1ccccc1N=O`, the growth was 91.7% (inactive). For `Cc1cc(C2(c3ccc(O)c(C)c3)OS(=O)(=O)c3ccccc32)ccc1O`, the growth was 98.9% (inactive).
